Structures are written as SMILES. Active and inactive are the calls of the source. Rule for the calls: active = hit-call score of the fitted dose curve at least 0.9, where 1 is the maximum; inactive = score below 0.9.

This note sets out measurements from PubChem BioAssay (EPA / NIEHS).

The assay is described as follows: CCTE_Harrill_HTTr_Apoptosis_MCF7: CCTE's 6-hour Apoptosis Assessment for the High-Throughput Transcriptomics (HTTr) Platform, in MCF-7 cells cultured in DMEM + 10% fetal bovine serum, Harrill Lab (AID 2284011). From the text:
This is a cell-based assay that evaluates apoptosis using high content imaging to evaluate activation of caspase-3/7 using the CellEvent Caspase 3/7 Green detection reagent in 384-well format.One of seven assay components measured from the CCTE_Harrill_HTTr_Apoptosis assay. This was part of a full screening experiment. This is a cell-based assay that evaluates apoptosis in MCF-7 cells cultured in DMEM + 10% fetal bovine serum. High content imaging is used to evaluate activation of caspase-3/7 using the CellEvent Caspase 3/7 Green detection reagent. Measurements are taken at 6 hours after chemical dosing in 384-well format.The assay component endpoint CCTE_Harrill_HTTr_Apoptosis_MCF7 was analyzed with bidirectional fitting relation to DMSO as the negative control and baseline of activity. Using a type of viability reporter, gain-of-signal activity can be used to evaluate activation of caspase-3/7 using the CellEvent Caspase 3/7 Green detection reagent to understand changes in apoptosis. To generalize the intended target to other relatable targets, this assay endpoint is annotated to cell cycle, where the subfamily is apoptosis.
Chemicals were tested in MCF7 cells in an eight point dilution series with a six hour exposure duration.
On to `CCOC(=O)COc1ccc2c(c1)CC(NCC(O)c1cccc(Cl)c1)CC2` (stereo not given), for which the outcome was inactive.
`CC1(C)C(=O)N(Br)C(=O)N1Br`: the outcome was inactive.
On to `COC(=O)c1ccccc1O`, for which the result was inactive.
To `CC(C)=CCCC(C)CCO` (stereo not given) belongs “inactive”.
With `Cc1ccc(C)c(O)c1`, the result was inactive.
On to `Clc1nc(Cl)c(Cl)c(Cl)c1Cl`, for which the outcome was inactive.
Take `Cn1c(=O)c2c(ncn2C)n(C)c1=O`: the result was inactive.
On to `O=C1CCCCCN1`, for which the result was inactive.
As for `COc1ccc(/C=C/S(=O)(=O)NC(=O)c2ccc(C)cc2Cl)cc1`, the result was inactive.
`CN(C)c1ccc(Cc2ccc(N(C)C)cc2)cc1`: the outcome was inactive.
Take `CC(C)CCO`: the result was inactive.
In the case of `CC/C(=C\C(=N/O)C(N)=O)C(C)[N+](=O)[O-]` (stereo not given), the result was inactive.
For `CCCCCCCCCCCCc1ccccc1`, the result was inactive.
`NC(=O)NO`: the outcome was inactive.
As to `CC(C)(O)c1coc(S(=O)(=O)NC(=O)Nc2c3c(cc4c2CCC4)CCC3)c1`, the result was inactive.
As to `CN(C)c1ccc(N=NS(=O)(=O)O)cc1`, the result was inactive.
For the compound `CNCc1ccc(NC(=O)c2c[nH]c3c2C(=O)CCC3)cc1`, the result was inactive.
Regarding `O=C(O)c1cccc(N(Cc2cccnc2)c2ccc(OC(F)F)c(OC(F)F)c2)c1`, the result was inactive.
Turning to `O=c1[nH]c2ccc(S(=O)CCN3CCC(Cc4ccc(F)cc4)CC3)cc2o1` (stereo not given), the outcome was inactive.
`O=C1OC(=O)C2C3C=CC(C3)C12` (stereo not given): the outcome was inactive.
Consider `O=C(O)CC(O)C(=O)O` (stereo not given), for which the result was inactive.
Consider `O=P(OC(CCl)CCl)(OC(CCl)CCl)OC(CCl)CCl`, for which the outcome was inactive.
For `CCCCC(CC)COC(=O)c1ccc(C(=O)OCC(CC)CCCC)cc1` (stereo not given), the outcome was inactive.
To `C=CC(=C)CCC=C(C)C` belongs “inactive”.
`Cn1cnc([N+](=O)[O-])c1Sc1ncnc2nc[nH]c12`: the result was inactive.
Regarding `O=C(CCCCCCCCc1cccnc1)N1CCC(C=C(c2ccccc2)c2ccccc2)CC1`, the outcome was inactive.
For the compound `CC(C)=CCCC(C)=CC=O`, the result was inactive.
To `CC(O)CN(CCN(CC(C)O)CC(C)O)CC(C)O` (stereo not given) belongs “inactive”; to `CCNc1ccccc1`, “inactive”; to `CC(=O)OC[C@H]1O[C@@](COC(C)=O)(O[C@H]2O[C@H](COC(C)=O)[C@@H](OC(C)=O)[C@H](OC(C)=O)[C@H]2OC(C)=O)[C@@H](OC(C)=O)[C@@H]1OC(C)=O`, “inactive”.
To `CC(C)=CCC/C(C)=C\CO` belongs “inactive”.
For `Nc1cccc(N)c1`, the outcome was inactive.
For `CC(C)=CCC/C(C)=C/CO`, the result was inactive.
As to `Nc1nc2ncc(CNc3ccc(C(=O)N[C@@H](CCC(=O)O)C(=O)O)cc3)nc2c(=O)[nH]1`, the result was inactive.
In the case of `CC1=CC(=O)CC(C)(C)C1`, the result was inactive.
Consider `CCOCCOCCOCCO`, for which the outcome was inactive.
As for `C1N2CN3CN1CN(C2)C3`, the result was inactive.
Take `Nc1ccc(Nc2ccccc2)cc1`: the outcome was inactive.
In the case of `C[C@](N)(Cc1ccc(O)c(O)c1)C(=O)O`, the result was inactive.
With `C1=CCCC=CCCC=CCC1`, the outcome was inactive.
